What all share (experiment): NCI-60 one-dose screen, 48 h (100 = growth as untreated, 0 = no growth, -100 = all killed)
Common to all, as to settings: 10 µM unless noted

Assay [1] relates to BT-549 breast.
The test system of assay [2] is MDA-MB-435 melanoma.
Assay [3] relates to SW-620 colon.
Assay [4] deals with MCF7 breast.
The subject of assay [5] is HCT-116 colon.
For assay [6], the system named is HCC-2998 colon.
In assay [7] the test system is KM12 colon.

About 83,000 compounds went through this panel and 20% of them were active in at least one assay; those are over-represented in the sample as a whole.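 Compound tested at a single concentration for 48 hours in 96-well plates; a percent growth value below 10 was scored as active.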 A number with no mark means an inactive call. Active and inactive are the calls of the source.

The source of these data is PubChem BioAssay (NCI).

Consider `CN1CCN(Cn2nc(-c3cc(Cl)cc(Cl)c3Cl)oc2=S)CC1`, for which the growth in assay [1] is 94.9%; in assay [2], 88.9%; in assay [3], 100%; in assay [4] it was 97.5%; in assay [5], 97.5%; in assay [6] it was 105%. Moreover, the growth in assay [7] was 94.2%.
`COc1cc(CNC(=O)CCCC/C=C/C(C)C)ccc1OCc1cn(-c2ccc(C(F)(F)F)cc2)nn1`: the growth in assay [1] is 84.5%; in assay [2], 107%; in assay [3], 41.3%; in assay [4], 75.2%; in assay [5], 2.97% (active); in assay [7], 81.2%.
Take `Cn1cc(-c2nc(-c3c[nH]c4ccncc34)cs2)c2cc(F)ccc21`: the growth is 69.6% in assay [1]; -91% (active) in assay [2]; -65.7% (active) in assay [3]; -71.5% (active) in assay [4]; -95.4% (active) in assay [5]; -80.6% (active) in assay [6]. The growth in assay [7] is -95.1% (active).
Turning to `c1ccc2[nH]c(-c3ccc(-c4nccc5c4[nH]c4ccccc45)cc3)nc2c1`, the growth is 73.7% in assay [1]; 59.7% in assay [2]; 68.5% in assay [3]; 30.4% in assay [4]; 16.3% in assay [5]; 74% in assay [6]. Also, the growth in assay [7] is 76.6%.
Take `Cc1nn(-c2ccccc2)c(Oc2ccccc2)c1/C=N/NC(=O)Cn1c(=O)sc2ccccc21`: the growth was 25.6% in assay [1]; 54.3% in assay [2]; 72% in assay [3]; 25.4% in assay [4]; 38.1% in assay [5]; 72.2% in assay [6]. In addition, the growth in assay [7] is 56%.
For the compound `C#CCOc1cccc(-c2ncnc3cc(NC(=O)CCl)ccc23)c1`, the growth in assay [1] was -27.8% (active); in assay [2], -24.7% (active); in assay [3], -58.6% (active); in assay [4] it was 3.63% (active); in assay [5], -74.1% (active); in assay [6] it was 56.6%. In addition, the growth in assay [7] was 16.2%.
Consider `Cn1cc(-c2ccc3occ(-c4cccc(-c5ccncc5)c4)c3n2)cn1`, for which the growth in assay [1] was 10.9%; in assay [2] it was -2.73% (active); in assay [3], 17.8%; in assay [4], 6.54% (active); in assay [5] it was 10.4%; in assay [7], 12.4%.
As for `CO[C@H]1/C=C/O[C@@]2(C)Oc3c(C)c(O)c4c(O)c(c5c(nc6cc(C)ccn65)c4c3C2=O)NC(=O)/C(C)=C\C=C\[C@H](C)[C@H](O)[C@@H](C)C(O)[C@@H](C)[C@H](OC(C)=O)[C@@H]1C` (some centres undefined), the growth in assay [1] is 97.4%; in assay [2] it was 104%; in assay [3] it was 114%; in assay [4] it was 103%; in assay [5] it was 94.9%; in assay [6] it was 106%. For the same compound, the growth in assay [7] was 108%.
`COc1cc2ncnc(Nc3ccc(S(=O)(=O)Nc4cc(C)on4)cc3)c2cc1OCCCN1CCOCC1`: the growth in assay [1] is 91.6%; in assay [2], 106%; in assay [3], 106%; in assay [5], 102%; in assay [6] it was 107%; in assay [7], 103%.
In the case of `CCCc1cc(CCC)n2nc(N)nc2n1`, the growth was 92.9% in assay [1]; 110% in assay [2]; 109% in assay [3]; 103% in assay [5]; 98.1% in assay [6]; 108% in assay [7].
Turning to `Nc1n[nH]c2cccc(C#Cc3cccc(C(=O)Nc4ccc(Cl)c(C(F)(F)F)c4)c3)c12`, the growth in assay [1] is 78.3%; in assay [2] it was 42.8%; in assay [3], 61.8%; in assay [4] it was 50.2%; in assay [5] it was 28.5%; in assay [6] it was 49.4%. Further, the growth in assay [7] is 59.4%.
On to `CCCN1C(=O)N(CCC)C2C1NC(=S)N2/N=C/C=C/c1ccccc1OC` (centres undefined), for which the growth in assay [1] is 56%; in assay [2], -56.1% (active); in assay [3], 22%; in assay [4], 17.4%; in assay [5], 18.3%; in assay [6], 20.3%. Also, the growth in assay [7] is 21.1%.
`COc1ccc2c(c1)c(-c1nc(-c3cn(C)c4ccncc34)cs1)cn2C`: the growth in assay [1] is 91.2%; in assay [2], -90% (active); in assay [3], -77.5% (active); in assay [4], -55.7% (active); in assay [5] it was -88.6% (active); in assay [6] it was -54.1% (active). Besides, in assay [7], the growth was -53.1% (active).
Turning to `COC(=O)c1nc(-c2ccc(C)cc2)oc1N1CCOCC1`, the growth in assay [1] was 87.1%; in assay [2], 103%; in assay [3] it was 99.7%; in assay [4] it was 83%; in assay [5], 97.8%; in assay [6] it was 104%. The growth in assay [7] is 104%.
For `COc1ccccc1/C=C/C1=C(C)CCC(c2ccccc2OC)C1C` (centres undefined), the growth was -16.3% (active) in assay [1]; -3.28% (active) in assay [2]; 18.2% in assay [3]; 7.88% (active) in assay [4]; 2.8% (active) in assay [5]; -12.5% (active) in assay [6]. Further, the growth in assay [7] was 6.67% (active).
Regarding `COc1ccccc1NC(=O)n1c(=O)cc(C)c2ccc(O)cc21`, the growth in assay [1] was 107%; in assay [2] it was 105%; in assay [3], 109%; in assay [4], 101%; in assay [5], 107%; in assay [6], 95.9%. The growth in assay [7] was 101%.
Take `Clc1nc(N2CCC[N+]3(CC2)CC[N+]2(CCCNCC2)CC3)nc(N2CCC[N+]3(CC2)CC[N+]2(CCCNCC2)CC3)n1` (centres undefined): the growth in assay [1] was 95.1%; in assay [2], 90%; in assay [3], 98.2%; in assay [4] it was 91.3%; in assay [5], 87%; in assay [7], 94.4%.
Regarding `O=C(Nc1ccccc1)Nc1ccccc1CNc1nc(Nc2ccc(OCCN3CCCC3)cc2)ncc1Cl`, the growth in assay [1] is 74.8%; in assay [2], 55.2%; in assay [3], 73%; in assay [4], 48.9%; in assay [5], 45.7%; in assay [6] it was 58.3%. The growth in assay [7] was 43.7%.
On to `Cn1cc(-c2ccc3c(Nc4cccc(NC(=O)Nc5cccc(F)c5)c4)ncnc3c2)cn1`, for which the growth in assay [1] is 47.4%; in assay [2], 57.8%; in assay [3] it was 57.7%; in assay [4], 22.1%; in assay [5], 25.5%; in assay [6], 83.3%. Further, the growth in assay [7] was 20.4%.
With `Cc1ccc(C23CCC(=O)N2CCc2cncn23)cc1` (centres undefined), the growth is 100% in assay [1]; 101% in assay [2]; 97.7% in assay [3]; 97.9% in assay [4]; 104% in assay [5]; 107% in assay [6]. In addition, the growth in assay [7] was 101%.
Take `CCN(CC)CCCC(Nc1c2ccc(Cl)cc2nc2ccc(OC)cc12)c1ccncc1` (centres undefined): the growth in assay [1] was 94.6%; in assay [2], 93%; in assay [3] it was 61.9%; in assay [4], 61.2%; in assay [5], 60.8%; in assay [6], 71%. Moreover, the growth in assay [7] was 69.1%.
Take `O=C1CCc2c(sc3[nH]c(=S)n(-c4cc(C(F)(F)F)cc(C(F)(F)F)c4)c(=O)c23)C1`: the growth in assay [1] is 3.75% (active); in assay [2], 7.15% (active); in assay [3], 18.5%; in assay [4], 0.882% (active); in assay [5] it was 3.29% (active); in assay [6], -49.1% (active). The growth in assay [7] is -70.2% (active).
For the compound `C(CCCSC1=NCCN1)CCSC1=NCCN1`, the growth was 112% in assay [1]; 103% in assay [2]; 98.2% in assay [3]; 97.5% in assay [4]; 90.7% in assay [5]; 103% in assay [6]. The growth in assay [7] was 113%.
For `c1ccc2c(-c3cnn4cc(-c5ccc(N6CCNCC6)cc5)cnc34)ccnc2c1`, the growth in assay [1] was -80.9% (active); in assay [2], -99.4% (active); in assay [3], -52.3% (active); in assay [4], -64.1% (active); in assay [5], -98.4% (active); in assay [6], -63.8% (active). Moreover, in assay [7], the growth is -72.7% (active).
As for `COc1ccc(Nc2nccc(Nc3ccc4[nH]ncc4c3)n2)cc1`, the growth is 44.2% in assay [1]; 34.9% in assay [2]; 24.8% in assay [3]; 13.3% in assay [4]; 19.3% in assay [5]; 63.4% in assay [6]. Besides, the growth in assay [7] is 10%.
For the compound `O=C(/C=C\c1ccc(O)c(O)c1)c1ccccc1O`, the growth was 5.5% (active) in assay [1]; 67.9% in assay [2]; 67.7% in assay [3]; 48% in assay [4]; 83.7% in assay [5]; 60.7% in assay [6]. For the same compound, the growth in assay [7] is 60.7%.
For `CCN=c1sc2c(n1NC(=O)c1cc3ccc1CCc1ccc(cc1)CC3)C(=O)c1ccccc1C2=O`, the growth in assay [1] was -97.4% (active); in assay [2], -97.1% (active); in assay [3], -56.6% (active); in assay [4], -63.1% (active); in assay [5], -50.9% (active); in assay [6], -37.9% (active). Further, in assay [7], the growth was -29.9% (active).
